Data published in PubChem BioAssay (NCATS).
Records with an inconclusive call do not appear. Activity calls are given as the source filed them. Unless noted, calls come from the whole dose curve; as a rule, active = well fitted curve in the direction sought with a large enough effect; inconclusive = small, poorly fitted or top-dose-only effect, or another doubt; inactive = no such curve, though single readings can be large; an effect the other way counts as inactive or inconclusive.

How the values were obtained:
[1] = qHTS for Inhibitors of Plasmodium falciparum (DD2) proliferation (AID 504314);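 note: parasite DNA measured by SYBR Green fluorescence after red cell lysis; plate controls were DMSO vehicle for no effect and artemisinin wells for full effect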; settings: P. falciparum Dd2 in erythrocytes, SYBR Green growth, 72 h; series mostly up to 6.11 µM
Summary of the method: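 Normalization used 0.29 uM artemisinin as full inhibition and DMSO as baseline. Parasitized erythrocytes were exposed to compounds for 72 h (37C, 5% CO2), then lysed with saponin/Triton buffer containing SYBR Green I.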

[2] = qHTS for Inhibitors of Plasmodium falciparum (GB4) proliferation (AID 504315);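 note: 0% = DMSO vehicle and -100% = 0.29 µM artemisinin control; nearly all actives have a fitted effect of over 50% in size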; settings: P. falciparum GB4 in erythrocytes, SYBR Green DNA, 72 h; series mostly up to 6.7 µM
Summary of the method: (§1)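 Parasite growth measured as SYBR Green DNA fluorescence (ex 485, em 535 nm) after overnight lysis following 72 h culture at 37 °C, 0.3% parasitemia, 2.5% hematocrit. Values normalized against DMSO and 0.29 uM artemisinin controls, with plate-stack correction.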

[3] = qHTS for Inhibitors of Plasmodium falciparum (7G8) proliferation (AID 504316);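 note: 0% = DMSO vehicle and -100% = 0.29 µM artemisinin full kill; nearly all actives have a fitted effect of over 65% in size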; settings: P. falciparum 7G8 in erythrocytes, SYBR Green DNA, 72 h; series mostly up to 6.7 µM
Summary of the method: as §1

[4] = qHTS for Inhibitors of Plasmodium falciparum (HB3) proliferation (AID 504318);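 note: 0% = DMSO vehicle and -100% = artemisinin control; nearly all actives have a fitted effect of over 60% in size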; settings: P. falciparum HB3 in erythrocytes, SYBR Green DNA, 72 h; series mostly up to 7.21 µM
Summary of the method: as §1

[5] = qHTS for Inhibitors of Plasmodium falciparum (CP250) proliferation (AID 504320);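 note: plate controls were DMSO vehicle for no effect and 0.29 µM artemisinin control for full effect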; settings: P. falciparum CP250 in erythrocytes, SYBR Green DNA, 72 h; series mostly up to 6.7 µM
Summary of the method: as §1

[6] = molecular target: Atrial natriuretic peptide receptor 1 (Homo sapiens) (UniProt P16066); assay: Natriuretic polypeptide receptor (hNpr1) antagonism - Pilot CMLD screen (AID 1347052; calls by dose curve;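 note: HEK293 cells with hNpr1 stimulated by hNppA peptide at 0.1 nM; cGMP level read as GloSensor luciferase luminescence after agonist stimulation; % is set by controls: 0 for no effect and ±100 for the full control effect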); settings: HEK293 hNpr1 GloSensor cGMP luminescence, ANP-stimulated; series mostly up to 9.22 µM
Atrial natriuretic peptide receptor 1 (Homo sapiens), sequence (P16066 whole entry, looked up): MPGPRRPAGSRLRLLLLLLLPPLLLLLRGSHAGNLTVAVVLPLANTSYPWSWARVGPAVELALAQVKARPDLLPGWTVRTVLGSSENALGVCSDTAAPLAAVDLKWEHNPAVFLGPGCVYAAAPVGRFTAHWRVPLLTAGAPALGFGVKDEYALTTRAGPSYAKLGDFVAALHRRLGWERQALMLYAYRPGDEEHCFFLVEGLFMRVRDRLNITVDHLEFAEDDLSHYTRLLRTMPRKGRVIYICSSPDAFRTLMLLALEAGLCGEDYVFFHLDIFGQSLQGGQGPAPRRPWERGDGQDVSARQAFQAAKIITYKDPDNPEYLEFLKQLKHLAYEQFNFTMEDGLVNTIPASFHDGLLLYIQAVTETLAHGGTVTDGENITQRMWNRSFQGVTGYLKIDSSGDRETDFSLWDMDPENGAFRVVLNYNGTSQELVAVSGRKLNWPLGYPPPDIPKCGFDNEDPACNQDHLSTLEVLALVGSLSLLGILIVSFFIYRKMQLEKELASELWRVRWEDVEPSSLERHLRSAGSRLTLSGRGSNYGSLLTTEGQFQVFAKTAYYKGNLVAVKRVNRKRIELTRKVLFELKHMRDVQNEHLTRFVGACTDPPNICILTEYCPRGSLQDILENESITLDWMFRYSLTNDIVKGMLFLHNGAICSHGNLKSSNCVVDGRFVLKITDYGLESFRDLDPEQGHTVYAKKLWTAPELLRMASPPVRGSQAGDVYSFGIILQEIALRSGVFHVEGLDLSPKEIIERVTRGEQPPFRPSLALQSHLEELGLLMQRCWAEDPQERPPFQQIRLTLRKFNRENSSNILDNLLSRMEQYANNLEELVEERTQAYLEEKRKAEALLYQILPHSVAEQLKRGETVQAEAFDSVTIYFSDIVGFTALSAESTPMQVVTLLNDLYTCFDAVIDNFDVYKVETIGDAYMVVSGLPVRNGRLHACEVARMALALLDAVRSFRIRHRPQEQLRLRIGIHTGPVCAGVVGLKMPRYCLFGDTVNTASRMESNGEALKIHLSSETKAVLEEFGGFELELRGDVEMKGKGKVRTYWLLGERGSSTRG

CC(=O)OC[C@H]1O[C@H](CC=NOC[C@@H](O)[C@H]2O[C@@H]3OC(C)(C)O[C@H]3[C@@H]2O)C=C[C@H]1OC(C)=O
inactive: Potency [1] | Potency [2] | Potency [3] | Potency [4] | Potency [5] | Potency [6]

CCC(=O)C[C@@H](NC(=O)OC)c1ccccc1
inactive: Potency [1] | Potency [2] | Potency [3] | Potency [4] | Potency [5] | Potency [6]

COCC(=O)C(C(=O)OC)[C@H](CCc1ccccc1)NC(=O)OC (stereo not given in full)
inactive: Potency [1] | Potency [2] | Potency [3] | Potency [4] | Potency [5] | Potency [6]

CCCCC1=CC2=C(c3ccco3)C(=O)C(C)(OC(=O)c3ccc(OC)cc3)C(=O)C2=CN1Cc1ccc(OC)cc1 (stereo not given)
inactive: activity, negative = inhibition [1] 1.26% [at 1.12 µM] | Potency [2] | Potency [3] | Potency [4] | Potency [5] | Potency [6]

CCN1C(=NCc2ccc3c(c2)OCO3)NC(CCc2ccccc2)C(C(=O)OC)=C1C (stereo not given)
inactive: Potency [1] | Potency [2] | Potency [3] | Potency [4] | Potency [5] | Potency [6]

C=C(C)C(=O)C=CCCCC=CC(=O)OCC
inactive: Potency [1] | Potency [2] | Potency [3] | Potency [4] | Potency [5] | Potency [6]

COc1ccc([C@]23Cc4c(ccc5ccccc45)[C@H](O2)c2c(cc(-c4ccccc4)oc2=O)O3)cc1
inactive: Potency [1] | Potency [2] | Potency [3] | Potency [4] | Potency [5] | Potency [6]

COC(=O)CCCC1=CC2=CC(=O)C(C)(OC(=O)c3cccs3)C(=O)C2=CN1C1CCCCC1 (stereo not given)
inactive: Potency [1] | Potency [2] | Potency [3] | Potency [4] | Potency [5] | Potency [6]

C[C@@H]1NC(=O)[C@@H](C)COC(=O)[C@H](C)NC(=O)[C@@H](C)COC1=O
inactive: Potency [1] | Potency [2] | Potency [3] | Potency [4] | Potency [5] | Potency [6]

COCCN1C=C2C(=O)C(C)(OC(=O)c3cccs3)C(=O)C=C2C=C1CCCC(=O)OC (stereo not given)
inactive: Potency [1] | Potency [2] | Potency [3] | Potency [4] | Potency [5] | Potency [6]

COC(=O)CC=C[C@@H](C)[C@@H](C=NOC[C@@H](O)COCc1ccco1)OC
inactive: Potency [1] | Potency [2] | Potency [3] | Potency [4] | Potency [5] | Potency [6]

C=CCN(C)C1=NC(c2ccccc2)C(C(=O)OC)=C(C)N1CCOC (stereo not given)
inactive: Potency [1] | Potency [2] | Potency [3] | Potency [4] | Potency [5] | Potency [6]

C=CCOC(=O)N[C@H](c1ccc2ccccc2c1)[C@H](C)C=CCC(=O)OC
inactive: Potency [1] | Potency [2] | Potency [3] | Potency [4] | Potency [5] | Potency [6]

C[C@@H]1C=CCCO[C@]12C(=O)Nc1ccc(O)cc12
inactive: Potency [1] | Potency [2] | Potency [3] | Potency [4] | Potency [5] | Potency [6]

COc1ccc2c(c1)C(=O)[C@H](OC(=O)Nc1ccc(OC(F)F)cc1)[C@@H](c1ccc(OC)c(Br)c1)O2
inactive: Potency [1] | Potency [2] | Potency [3] | Potency [4] | Potency [5] | Potency [6]

COC(=O)C1=C(C(=O)OC)[C@@H]2N(C)c3ccccc3[C@@]23C[C@@H](CO)N(C(=O)c2ccc(Br)cc2)C3=N1
inactive: Potency [1] | Potency [2] | Potency [3] | Potency [4] | Potency [5] | Potency [6]

COC(=O)CC1c2ccccc2C=C(C2CC2)N1C(=O)OC (stereo not given)
inactive: Potency [1] | Potency [2] | Potency [3] | Potency [4] | Potency [5] | Potency [6]

COC(=O)C[C@H]1c2ccccc2[C@@H]2C(=C[C@@H](C)[C@H]3C(=O)NC(=O)[C@H]32)N1C(=O)OC
inactive: Potency [1] | Potency [2] | Potency [3] | Potency [4] | Potency [5] | Potency [6]

CCO[C@@H]1C[C@@]1(C=C[C@@H](C)[C@H](OC)c1ccccc1Br)C(=O)OC
inactive: Potency [1] | Potency [2] | Potency [3] | Potency [4] | Potency [5] | Potency [6]

CC1(OC(=O)CCc2ccccc2)C(=O)C=C2C=C(c3ccsc3)OC=C2C1=O (stereo not given)
inactive: Potency [1] | Potency [2] | Potency [3] | Potency [4] | Potency [5] | Potency [6]

CCN1C(=S)NC(c2ccccc2)C(C(=O)OC)=C1C (stereo not given)
inactive: Potency [1] | Potency [2] | Potency [3] | Potency [4] | Potency [5] | Potency [6]

C[C@@H]1C=CCCO[C@]12C(=O)N(CC1CC1)c1cccc(Br)c12
inactive: Potency [1] | Potency [2] | Potency [3] | Potency [4] | Potency [5] | Potency [6]

COC(=O)C1=C(C)[C@@H](O)[C@@H](C)[C@](C)(c2cc(OC)c(C)c(OC)c2COc2ccccc2)O1
inactive: Potency [1] | Potency [2] | Potency [3] | Potency [4] | Potency [5] | Potency [6]

COC(=O)N1C(C2CC2)=Cc2ccccc2C1CC(C)=O (stereo not given)
inactive: activity, negative = inhibition [1] -2.33% [at 1.12 µM] | Potency [2] | Potency [3] | Potency [4] | Potency [5] | Potency [6]

COc1ccc2c(c1)O[C@H](c1ccc3c(c1)OCO3)[C@@H](OC(=O)Nc1cc(OC)c(OC)c(OC)c1)C2=O
inactive: Potency [1] | Potency [2] | Potency [3] | Potency [4] | Potency [5] | Potency [6]
